Data on 20 compounds can be found in PubChem BioAssay (EPA / NIEHS).

Assay [1] has as its target PGR (gene 5241) (UniProt P06401). The assay can be described thus: NVS_NR_hPR: NovaScreen (NVS) Nuclear Receptor Binding Assay for human Progestron Receptor (PR) (AID 2283360).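 Also: active means loss of bound radioligand signal versus DMSO baseline.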 Put shortly:
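Competitive displacement of a labelled radioligand from T47D-derived receptor protein is measured in a cell-free format. Initial testing uses 25 uM in duplicate, with positive and negative controls on every plate.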

Assay [2] has as its target Peroxisome proliferator-activated receptor gamma (Homo sapiens) (UniProt P37231). As to the kind of experiment: NVS_NR_hPPARg: NovaScreen (NVS) Nuclear Receptor Binding Assay for human Peroxisome Proliferator-activated Receptor gamma (PPARg) (AID 2283370). An outline of the steps: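 Cell-free fluorescence polarization binding to human PPARg protein, read 2 h after dosing. Primary screen in duplicate at 25 uM, actives followed in concentration series; loss of signal relative to DMSO scored.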

For assay [3], the target named is human Adenosine Transporter (Adot), SLC29A1 (gene 2030) (UniProt Q99808). The assay can be described thus: NVS_TR_hAdoT: NovaScreen (NVS) Transporter Assay for human Adenosine Transporter (Adot) (AID 2283368). Put shortly: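 Binding displacement on U937 extracted protein, read 1 h post-dose by filtration and scintillation counting. Primary duplicate test at 25 uM, then singleton concentration series with 50 uM top; DMSO baseline.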

In assay [4] the target is human Norepinephrine Transporter (NET), SLC6A2 (gene 6530) (UniProt P23975). The assay can be described thus: NVS_TR_hNET: NovaScreen (NVS) Transporter Assay for human Norepinephrine Transporter (NET) (AID 2283377).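 Also: cell-free membrane protein extracted from CHO cells expressing human NET.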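 As to AC50: displacement of radioligand from human NET seen as loss of scintillation signal.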 Put shortly: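 In this cell-free binding screen, chemicals at 25 uM (duplicate) compete with a radioligand for CHO-derived human NET over 1 hour, with filter-based radiodetection.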

For assay [5], the target named is Nuclear receptor subfamily 1 group I member 2 (Homo sapiens) (UniProt O75469). As to the kind of experiment: NVS_NR_hPXR: NovaScreen (NVS) Nuclear Receptor Binding Assay for human Pregnane X Receptor (PXR) (AID 2283365).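 Also: a drop in FRET signal versus DMSO baseline means the compound binds.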 An outline of the steps: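 Cell-free TR-FRET binding assay with extracted human PXR protein, read 2 h after dosing. Primary screen run in duplicate at 25 uM, actives followed in concentration series; loss of signal fitted against DMSO baseline.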
Chain of Nuclear receptor subfamily 1 group I member 2 (Homo sapiens) (O75469 whole entry, looked up): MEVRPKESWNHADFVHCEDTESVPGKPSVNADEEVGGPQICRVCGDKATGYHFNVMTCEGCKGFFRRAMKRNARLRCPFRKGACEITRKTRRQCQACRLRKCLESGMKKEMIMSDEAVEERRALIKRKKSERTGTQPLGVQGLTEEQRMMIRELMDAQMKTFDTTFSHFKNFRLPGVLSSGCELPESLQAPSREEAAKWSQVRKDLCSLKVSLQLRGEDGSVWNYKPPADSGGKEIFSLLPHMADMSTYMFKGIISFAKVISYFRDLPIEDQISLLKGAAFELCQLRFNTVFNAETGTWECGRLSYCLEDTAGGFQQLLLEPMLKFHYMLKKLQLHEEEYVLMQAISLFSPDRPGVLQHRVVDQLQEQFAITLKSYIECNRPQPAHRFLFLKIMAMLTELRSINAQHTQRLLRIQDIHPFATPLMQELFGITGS

The target of assay [6] is guinea pig Sigma Receptor, Non-selective Binding, SIGMAR1 (gene 100135589) (UniProt Q60492). As to the kind of experiment: NVS_OR_gSIGMA_NonSelective: NovaScreen (NVS) Nuclear Receptor Binding Assay for guinea pig Sigma Receptor, Non-selective Binding (AID 2283367). Put shortly: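 Test chemicals were screened in duplicate at 25 uM, then in concentration series if active, against radioligand binding to guinea pig brain membranes; filtration and scintillation counting at 1 h measured remaining bound ligand.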
Chain of guinea pig Sigma Receptor, Non-selective Binding, SIGMAR1 (gene 100135589) (Q60492 whole entry, looked up): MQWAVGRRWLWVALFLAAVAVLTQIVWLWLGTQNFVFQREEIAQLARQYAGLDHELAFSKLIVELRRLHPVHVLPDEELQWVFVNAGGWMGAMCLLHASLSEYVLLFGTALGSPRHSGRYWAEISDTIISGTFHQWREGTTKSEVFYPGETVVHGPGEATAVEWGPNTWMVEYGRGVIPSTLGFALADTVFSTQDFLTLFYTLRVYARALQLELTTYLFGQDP

Assay [7] has as its system guinea pig Dopamine Transporter (DAT), gene 100714898. The assay can be described thus: NVS_TR_gDAT: NovaScreen (NVS) Transporter Assay for guinea pig Dopamine Transporter (DAT) (AID 2283369).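 Also: active compounds lower bound radioligand signal relative to DMSO.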 An outline of the steps:
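Guinea pig striatal membranes, cell-free radioligand binding with filter-based scintillation counting, read 2 h after dosing. Loss of signal versus DMSO baseline; single-concentration primary (25 uM) then concentration-response up to 50 uM.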

In assay [8] the target is rat Serotonin Transporter (SERT), Slc6a4 (gene 25553) (UniProt P31652). The assay can be described thus: NVS_TR_rSERT: NovaScreen (NVS) Transporter Assay for rat Serotonin Transporter (SERT) (AID 2283375). An outline of the steps:
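Rat forebrain membranes; radioligand displacement at SERT read by filter-based scintillation counting, 1 h after dosing. Screened in duplicate at 25 uM, actives then run in concentration series; loss of signal versus DMSO baseline.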

The target of assay [9] is Agonist Androgen Response Element (ARE), AR (gene 367) (UniProt P10275). As to the kind of experiment: OT_AR_ARELUC_AG_1440: Odyssey Thera (OT) 24-hour CHO-K1 Luciferase Assay for Agonist Androgen Response Element (ARE) (AID 2283379). Put shortly: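 Luminescence increase above DMSO, read after a 24 h compound treatment of CHO-K1 cells expressing an androgen response element luciferase reporter, gives the single primary endpoint; concentration-response fitting used the positive direction.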
Chain of Agonist Androgen Response Element (ARE), AR (gene 367) (P10275 whole entry, looked up): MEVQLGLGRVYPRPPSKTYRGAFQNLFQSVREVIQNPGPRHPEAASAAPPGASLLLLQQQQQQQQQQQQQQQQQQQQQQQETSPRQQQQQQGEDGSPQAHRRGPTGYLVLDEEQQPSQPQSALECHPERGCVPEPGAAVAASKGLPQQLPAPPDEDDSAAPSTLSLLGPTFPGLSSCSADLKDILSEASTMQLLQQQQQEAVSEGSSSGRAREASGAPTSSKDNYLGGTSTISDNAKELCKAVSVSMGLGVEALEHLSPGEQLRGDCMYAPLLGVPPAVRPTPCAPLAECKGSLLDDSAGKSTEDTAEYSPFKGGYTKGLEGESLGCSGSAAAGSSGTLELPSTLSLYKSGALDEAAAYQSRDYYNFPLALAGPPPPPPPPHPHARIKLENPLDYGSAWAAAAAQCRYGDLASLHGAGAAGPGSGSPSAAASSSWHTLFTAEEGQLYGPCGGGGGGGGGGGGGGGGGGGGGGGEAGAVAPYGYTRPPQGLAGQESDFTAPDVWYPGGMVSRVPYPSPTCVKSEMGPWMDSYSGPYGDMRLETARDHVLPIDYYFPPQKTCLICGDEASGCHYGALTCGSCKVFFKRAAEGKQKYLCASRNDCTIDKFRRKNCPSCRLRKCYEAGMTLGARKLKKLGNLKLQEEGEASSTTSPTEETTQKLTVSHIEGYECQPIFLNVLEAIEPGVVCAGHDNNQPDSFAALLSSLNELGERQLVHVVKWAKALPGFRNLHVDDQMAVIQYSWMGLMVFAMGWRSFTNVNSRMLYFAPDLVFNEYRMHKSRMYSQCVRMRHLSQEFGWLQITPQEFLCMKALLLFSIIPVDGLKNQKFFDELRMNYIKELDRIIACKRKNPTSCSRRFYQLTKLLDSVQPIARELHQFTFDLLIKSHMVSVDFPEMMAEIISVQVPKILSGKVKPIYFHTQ

For assay [10], the target named is Estrogen receptor beta (Homo sapiens) (UniProt Q92731). The assay can be described thus: OT_ER_ERbERb_1440: Odyssey Thera (OT) 24-hour HEK293T Protein-Complementation Assay for Estrogen Receptor-beta/-beta Homodimer (AID 2283380).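 Also: fluorescence gain from ER beta LBD homodimer complementation read by laser scanning cytometry; scored as signal increase over DMSO baseline for both agonists and antagonists.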 An outline of the steps:
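HEK293T cells stably expressing human ER-beta LBD (aa 310-547) PCA homodimer pair, dosed 24 h; formaldehyde-fixed, Draq5-stained. Readout: increase in nuclear (agonist) or nuclear plus cytoplasmic (antagonist) fluorescence intensity versus DMSO, gain-of-signal fitting.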

Assay [11] addresses human Peroxisome Proliferator-activated Receptor alpha (PPARa), PPARA (gene 5465) (UniProt Q07869). The assay can be described thus: NVS_NR_hPPARa: NovaScreen (NVS) Nuclear Receptor Binding Assay for human Peroxisome Proliferator-activated Receptor alpha (PPARa) (AID 2283359).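 Also: activity means loss of TR-FRET signal versus DMSO baseline.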 Put shortly:
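One-hour incubation, cell-free extracted protein, TR-FRET binding readout; signal loss vs DMSO scored. Screen: 25 uM duplicates, confirmatory dose series for actives.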

Assay [12] has as its target Glucocorticoid receptor (Homo sapiens) (UniProt P04150). As to the kind of experiment: NVS_NR_hGR: NovaScreen (NVS) Nuclear Receptor Binding Assay for human Glucocorticoid Receptor (GR) (AID 2283363). An outline of the steps:
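Single-readout cell-free binding: radioligand plus extracted receptor, 16-hour dosing, filter radiodetection; 25 uM duplicate primary, concentration series secondary.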

For assay [13], the system named is rat Norepinephrine Transporter (NET), gene 83511. As to the kind of experiment: NVS_TR_rNET: NovaScreen (NVS) Transporter Assay for rat Norepinephrine Transporter (NET) (AID 2283373). Put shortly: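 Competitive radioligand displacement at the rat NET using forebrain membrane preparations, 1 h incubation, filter-based scintillation readout. Primary testing in duplicate at a single 25 uM concentration; confirmed actives retested across concentrations.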

Assay [14] addresses mouse Estrogen Receptor alpha (Era), Esr1 (gene 13982) (UniProt P19785). As to the kind of experiment: NVS_NR_mERa: NovaScreen (NVS) Nuclear Receptor Binding Assay for mouse Estrogen Receptor alpha (Era) (AID 2283378).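 Also: hit means loss of bound radioligand signal relative to DMSO.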 An outline of the steps:
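Cell-free radioligand competitive displacement binding, read by filter-based scintillation counting 18 h after dosing. Primary screen run in duplicate at 25 uM, actives retested in concentration series; loss of signal versus DMSO.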

The target of assay [15] is human Thyroid Receptor Alpha (TRa), THRA (gene 7067) (UniProt P10827). As to the kind of experiment: NVS_NR_hTRa_Antagonist: NovaScreen (NVS) Nuclear Receptor Binding Assay for human Thyroid Receptor Alpha Antagonism (TRa) (AID 2283362).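 Also: activity is loss of signal relative to DMSO baseline.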 An outline of the steps:
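Cell-free AlphaLISA chemiluminescent binding read 1 h after dosing, antagonist mode; signal loss versus DMSO baseline. Primary screen in duplicate at 25 uM, then concentration series for actives.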

Results filed as inconclusive are left out. The source made the active and inactive calls. The calls were made as follows: active = hit-call score of the fitted dose curve at least 0.9, where 1 is the maximum; inconclusive = response in the unintended direction; inactive = score below 0.9.

Chain of Estrogen receptor beta (Homo sapiens) (Q92731 whole entry, looked up, the tested form may be a part): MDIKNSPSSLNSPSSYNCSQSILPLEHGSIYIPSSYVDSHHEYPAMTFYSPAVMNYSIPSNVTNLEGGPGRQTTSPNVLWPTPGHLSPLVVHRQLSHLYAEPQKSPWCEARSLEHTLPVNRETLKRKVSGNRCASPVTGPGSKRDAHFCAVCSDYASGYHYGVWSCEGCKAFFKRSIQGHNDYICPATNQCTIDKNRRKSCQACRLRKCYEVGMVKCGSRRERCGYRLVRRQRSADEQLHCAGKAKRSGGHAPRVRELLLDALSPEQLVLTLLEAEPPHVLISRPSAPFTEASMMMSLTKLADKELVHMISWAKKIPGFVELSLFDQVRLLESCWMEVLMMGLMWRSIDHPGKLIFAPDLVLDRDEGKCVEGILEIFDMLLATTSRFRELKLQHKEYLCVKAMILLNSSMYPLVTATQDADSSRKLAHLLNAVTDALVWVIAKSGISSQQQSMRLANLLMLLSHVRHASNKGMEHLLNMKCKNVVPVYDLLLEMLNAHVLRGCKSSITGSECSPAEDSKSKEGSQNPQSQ
Chain of PGR (gene 5241) (P06401 whole entry, looked up): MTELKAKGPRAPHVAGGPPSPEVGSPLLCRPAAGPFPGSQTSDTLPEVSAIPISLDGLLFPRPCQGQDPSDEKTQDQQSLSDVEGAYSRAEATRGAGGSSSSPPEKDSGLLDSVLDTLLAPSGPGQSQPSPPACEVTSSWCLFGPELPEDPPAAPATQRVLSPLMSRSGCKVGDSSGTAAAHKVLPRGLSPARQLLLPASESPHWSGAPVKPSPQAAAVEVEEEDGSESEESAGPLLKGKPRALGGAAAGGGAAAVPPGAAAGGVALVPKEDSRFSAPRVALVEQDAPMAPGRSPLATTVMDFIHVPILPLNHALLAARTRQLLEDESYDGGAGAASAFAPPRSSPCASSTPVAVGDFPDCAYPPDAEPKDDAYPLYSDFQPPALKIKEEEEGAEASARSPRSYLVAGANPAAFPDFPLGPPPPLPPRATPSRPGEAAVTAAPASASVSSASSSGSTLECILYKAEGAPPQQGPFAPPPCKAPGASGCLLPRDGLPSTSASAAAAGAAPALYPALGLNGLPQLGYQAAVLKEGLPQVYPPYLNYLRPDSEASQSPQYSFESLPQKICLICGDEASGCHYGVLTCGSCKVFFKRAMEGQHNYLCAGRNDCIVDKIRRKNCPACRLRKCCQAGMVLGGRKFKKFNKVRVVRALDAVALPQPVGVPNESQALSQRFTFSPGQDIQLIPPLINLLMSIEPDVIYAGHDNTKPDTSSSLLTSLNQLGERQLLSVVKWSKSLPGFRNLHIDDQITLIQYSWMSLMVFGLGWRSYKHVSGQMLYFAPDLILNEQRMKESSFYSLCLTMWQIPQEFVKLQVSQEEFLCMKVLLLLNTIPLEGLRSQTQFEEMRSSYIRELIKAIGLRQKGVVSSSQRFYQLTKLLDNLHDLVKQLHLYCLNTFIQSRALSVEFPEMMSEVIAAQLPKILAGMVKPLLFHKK
Chain of Peroxisome proliferator-activated receptor gamma (Homo sapiens) (P37231 whole entry, looked up): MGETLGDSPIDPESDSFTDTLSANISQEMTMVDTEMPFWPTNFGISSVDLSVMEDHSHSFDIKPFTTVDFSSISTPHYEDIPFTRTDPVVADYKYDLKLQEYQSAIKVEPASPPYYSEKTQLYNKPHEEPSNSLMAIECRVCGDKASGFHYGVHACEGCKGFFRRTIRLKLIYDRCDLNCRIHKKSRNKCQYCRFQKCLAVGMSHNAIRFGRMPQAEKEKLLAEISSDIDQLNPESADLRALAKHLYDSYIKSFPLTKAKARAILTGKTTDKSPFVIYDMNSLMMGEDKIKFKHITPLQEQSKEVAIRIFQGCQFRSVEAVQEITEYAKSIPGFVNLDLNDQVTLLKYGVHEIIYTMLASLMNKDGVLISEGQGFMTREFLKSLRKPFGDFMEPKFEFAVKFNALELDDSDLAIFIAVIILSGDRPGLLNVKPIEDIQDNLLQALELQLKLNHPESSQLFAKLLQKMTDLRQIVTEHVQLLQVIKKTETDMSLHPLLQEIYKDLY
Chain of rat Serotonin Transporter (SERT), Slc6a4 (gene 25553) (P31652 whole entry, looked up): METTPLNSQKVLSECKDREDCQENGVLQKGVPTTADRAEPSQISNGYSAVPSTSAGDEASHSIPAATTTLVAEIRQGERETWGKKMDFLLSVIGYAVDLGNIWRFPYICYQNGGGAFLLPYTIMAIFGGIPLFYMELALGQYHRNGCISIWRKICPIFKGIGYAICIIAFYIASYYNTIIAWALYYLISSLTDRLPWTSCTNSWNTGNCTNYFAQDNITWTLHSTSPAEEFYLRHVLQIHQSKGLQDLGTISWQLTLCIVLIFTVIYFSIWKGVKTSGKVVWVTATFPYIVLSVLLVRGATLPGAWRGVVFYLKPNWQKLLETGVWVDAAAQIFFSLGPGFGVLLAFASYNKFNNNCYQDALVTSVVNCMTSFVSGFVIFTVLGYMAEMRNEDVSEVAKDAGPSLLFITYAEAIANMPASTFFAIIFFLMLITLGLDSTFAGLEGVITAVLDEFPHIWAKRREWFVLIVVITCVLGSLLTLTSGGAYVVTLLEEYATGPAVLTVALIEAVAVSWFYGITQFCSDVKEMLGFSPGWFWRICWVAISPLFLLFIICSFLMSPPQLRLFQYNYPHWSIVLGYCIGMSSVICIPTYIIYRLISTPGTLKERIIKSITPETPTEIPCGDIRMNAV
Chain of human Peroxisome Proliferator-activated Receptor alpha (PPARa), PPARA (gene 5465) (Q07869 whole entry, looked up): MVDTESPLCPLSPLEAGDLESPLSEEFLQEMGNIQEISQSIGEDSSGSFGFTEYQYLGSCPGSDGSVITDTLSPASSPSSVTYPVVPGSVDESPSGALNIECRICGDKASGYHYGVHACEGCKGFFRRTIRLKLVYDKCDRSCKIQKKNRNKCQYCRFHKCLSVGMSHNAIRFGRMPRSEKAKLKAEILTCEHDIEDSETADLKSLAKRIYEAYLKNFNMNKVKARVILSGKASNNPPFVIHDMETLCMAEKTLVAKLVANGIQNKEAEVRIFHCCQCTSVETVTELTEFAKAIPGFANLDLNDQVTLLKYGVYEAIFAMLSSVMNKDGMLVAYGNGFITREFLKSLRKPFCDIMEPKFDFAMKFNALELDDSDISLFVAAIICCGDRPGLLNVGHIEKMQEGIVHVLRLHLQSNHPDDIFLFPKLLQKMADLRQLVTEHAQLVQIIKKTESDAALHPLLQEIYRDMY

`OCC(O)CO`: in assay [1], the outcome was inactive. Also, in assay [2], the AC50 is 0.00229 µM (active).

`COC(=O)[C@H]1[C@H]2C[C@@H]3c4[nH]c5cc(OC)ccc5c4CCN3C[C@H]2C[C@@H](OC(=O)c2cc(OC)c(OC)c(OC)c2)[C@@H]1OC`: the results for the AC50 in assay [3] and in assay [4] were 6.6 µM (active) and 5.72 µM (active), respectively.

In the case of `CN(C)C(=O)NC1(c2ccccc2)CCN(CC[C@@]2(c3ccc(F)c(F)c3)CN(C(=O)c3ccccc3)CCO2)CC1`, the outcome in assay [5], in [2] and in assay [4] was inactive.

As for `Cc1cc(SC2=C(O)C[C@@](CCc3ccc(N)cc3)(C(C)C)OC2=O)c(C(C)(C)C)cc1CO`, the result in assay [6], in assay [7], in assay [8] and in [9] was inactive.

For the compound `N[C@@H](Cc1c[nH]c2ccccc12)C(=O)O`, the result in assay [10] was inactive.

For the compound `CC1=C(C)S(=O)(=O)CCS1(=O)=O`, the result in assay [11], in [1], in assay [9] and in [10] was inactive.

For `COC(=O)CCC(=O)OC`, in assay [1], the result was inactive.

Regarding `CCCCOC(=O)CCCCC(=O)OCCCC`, the result in [11], in assay [12] and in assay [10] was inactive.

Turning to `CCc1cc(C2=C(C(=O)O)N(c3ccccc3C(F)(F)F)S(=O)(=O)c3ccccc32)cc2c1OCO2`, the compound was called inactive in assay [4].

For the compound `Cn1cnc2c1c(=O)[nH]c(=O)n2C`, the result in assay [1], in assay [6] and in assay [2] was inactive. Also, the figures for the half-maximal activity concentration (AC50) in assay [7] and in assay [8] were 10.5 µM (active) and 2.36 µM (active), respectively.

Turning to `CSc1ccc(Oc2ccc(S(N)(=O)=O)cc2CN(C)C)cc1C`, the call in [11], in [1], in assay [5], in [14], in assay [9] and in assay [10] was inactive. Besides, the AC50 in [6] was 12.8 µM (active); in [7], 7.61 µM (active); in assay [13], 25 µM (active); in assay [8], 0.00229 µM (active); in assay [4], 4.12 µM (active).

On to `O=C1NC(=O)C(c2ccccc2)(c2ccccc2)N1`, for which the compound was called inactive in assay [15] and in assay [5].

`CC1(C)C(=O)NC(=O)N1CO`: in [10], the AC50 is 57.3 µM (active).

As to `CN(C)CCCN1c2ccccc2Sc2ccc(Cl)cc21`, the AC50 in assay [6] was 2.11 µM (active); in [7], 8.84 µM (active); in assay [13], 0.0781 µM (active); in assay [8], 2.55 µM (active). Further, the outcome in assay [10] was inactive.

Take `CCOCCOCCO`: the compound was classed as inactive in assay [2] and in assay [9].

Turning to `O=C1c2c(O)cccc2Cc2cccc(O)c21`, the call in [5] was inactive.

Turning to `O=C(O)c1[nH]n(-c2ccc(S(=O)(=O)O)cc2)c(=O)c1N=Nc1ccc(S(=O)(=O)O)cc1`, the result in assay [15] was inactive.

On to `CC(C)(O)c1ccc(CNC(=O)c2cccnc2Oc2ccc(F)cc2)cc1`, for which, in assay [3], the AC50 is 34.7 µM (active). Besides, the outcome in assay [10] was inactive.

As to `CC(C)COC(=O)CCCCC(=O)OCC(C)C`, the result in assay [11] and in assay [1] was inactive.

As to `CC(=O)O`, in [1], the result was inactive.

A word on the AC50: it is the midpoint of the concentration-response curve, whichever way the signal moves.
